Common to all, as to assay: DAPPL (digital affinity profiling via proximity ligation, sequencing); 10 mM Tris-HCl pH 7.5, 50 mM NaCl, 1 mM DTT, 4% glycerol, room temperature, 30 min; GST-TFs on glutathione beads, 16-mer random dsDNA library, 0.1% formaldehyde crosslink after washing; high values mean tight binding
For one experiment, the target named is T1, FEV (Homo sapiens, UniProt Q99581 1-238).
T1 sequence: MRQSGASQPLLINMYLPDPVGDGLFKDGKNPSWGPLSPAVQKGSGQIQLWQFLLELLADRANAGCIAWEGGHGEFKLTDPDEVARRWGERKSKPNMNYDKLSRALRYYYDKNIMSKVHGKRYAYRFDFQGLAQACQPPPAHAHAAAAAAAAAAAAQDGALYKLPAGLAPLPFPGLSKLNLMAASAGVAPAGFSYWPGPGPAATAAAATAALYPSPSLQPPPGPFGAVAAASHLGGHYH
The settings on record: protein: recombinant; tags: N-terminal GST; dsDNA, one strand shown. The procedure, abridged:
(§1)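 Binding signal is each hexamer's read frequency for a factor divided by its frequency in the tag-only sample. The factors were GST-fused human transcription factors from yeast, captured on glutathione beads, DNA-barcoded and pooled with that sample. Pools were incubated with 200 nmole of a random double-stranded 16-mer DNA library in Tris/NaCl/DTT/glycerol buffer at room temperature for 30 min, then washed, crosslinked with 0.1% formaldehyde, proximity-ligated with BsaI/T4 ligase (1 h, 37 °C), PCR-amplified and sequenced on an Illumina NextSeq500.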

A further experiment addresses ETV5 (Homo sapiens, UniProt P41161 1-510). The settings on record: protein: recombinant; tags: N-terminal GST; dsDNA, one strand shown. The procedure, abridged:
as §1

For another experiment, the target named is HSF1 (Homo sapiens, UniProt Q00613 1-529). The settings on record: protein: recombinant; tags: N-terminal GST; chain copies: 3; dsDNA, one strand shown. The procedure, abridged:
as §1

The target of the next experiment is T2, SPIC (Homo sapiens, UniProt Q8N5J4 1-248).
T2 sequence: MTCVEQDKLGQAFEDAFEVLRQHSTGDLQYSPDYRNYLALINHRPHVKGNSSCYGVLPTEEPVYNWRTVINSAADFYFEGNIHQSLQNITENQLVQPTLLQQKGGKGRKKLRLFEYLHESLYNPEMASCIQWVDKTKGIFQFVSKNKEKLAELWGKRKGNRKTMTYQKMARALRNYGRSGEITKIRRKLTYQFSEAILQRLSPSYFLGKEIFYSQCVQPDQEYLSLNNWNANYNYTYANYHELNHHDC
The settings on record: protein: recombinant; tags: N-terminal GST; dsDNA, one strand shown. A digest of the protocol:
as §1

The target in the next experiment is ELF4 (Homo sapiens, UniProt Q99607 1-663). The settings on record: protein: recombinant; tags: N-terminal GST; dsDNA, one strand shown. A digest of the protocol:
as §1

A further experiment deals with T3, ELK4 (Homo sapiens, UniProt P28324-2 1-405).
T3 sequence: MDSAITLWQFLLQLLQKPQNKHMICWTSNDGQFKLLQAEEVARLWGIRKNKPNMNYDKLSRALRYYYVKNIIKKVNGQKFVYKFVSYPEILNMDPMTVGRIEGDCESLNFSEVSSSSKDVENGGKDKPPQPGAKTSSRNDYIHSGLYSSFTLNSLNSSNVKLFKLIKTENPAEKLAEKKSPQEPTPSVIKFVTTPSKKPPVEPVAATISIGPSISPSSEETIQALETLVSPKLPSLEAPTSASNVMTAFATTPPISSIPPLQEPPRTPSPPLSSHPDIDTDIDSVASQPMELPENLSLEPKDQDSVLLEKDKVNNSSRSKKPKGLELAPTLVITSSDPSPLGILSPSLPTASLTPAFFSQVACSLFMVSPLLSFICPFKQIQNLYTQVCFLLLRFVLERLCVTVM
The settings on record: protein: recombinant; tags: N-terminal GST; dsDNA, one strand shown. The procedure, abridged: as §1

The target in a further experiment is T4, ETV2 (Homo sapiens, UniProt O00321 1-342).
T4 sequence: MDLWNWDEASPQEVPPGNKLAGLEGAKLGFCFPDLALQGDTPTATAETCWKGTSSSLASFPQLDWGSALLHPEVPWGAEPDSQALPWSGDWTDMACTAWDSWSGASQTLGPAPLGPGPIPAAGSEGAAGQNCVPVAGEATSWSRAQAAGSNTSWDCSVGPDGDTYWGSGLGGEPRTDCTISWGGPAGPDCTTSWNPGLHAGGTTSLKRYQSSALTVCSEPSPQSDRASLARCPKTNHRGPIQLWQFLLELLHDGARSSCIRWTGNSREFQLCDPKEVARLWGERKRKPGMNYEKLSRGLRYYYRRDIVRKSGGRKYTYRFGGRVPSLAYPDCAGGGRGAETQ
The settings on record: protein: recombinant; tags: N-terminal GST; dsDNA, one strand shown. A digest of the protocol:
as §1

In another experiment the target is T5, ELF3 (Homo sapiens, UniProt P78545 1-371).
T5 sequence: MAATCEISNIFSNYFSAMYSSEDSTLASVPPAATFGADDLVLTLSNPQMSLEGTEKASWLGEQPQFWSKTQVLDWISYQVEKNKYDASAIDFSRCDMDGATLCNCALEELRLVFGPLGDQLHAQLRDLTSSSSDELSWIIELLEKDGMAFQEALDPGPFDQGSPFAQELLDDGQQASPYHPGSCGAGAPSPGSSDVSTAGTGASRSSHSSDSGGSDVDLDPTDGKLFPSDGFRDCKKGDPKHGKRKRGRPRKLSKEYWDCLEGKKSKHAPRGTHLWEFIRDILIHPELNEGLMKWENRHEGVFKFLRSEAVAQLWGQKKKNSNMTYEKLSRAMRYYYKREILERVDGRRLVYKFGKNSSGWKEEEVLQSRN
The settings on record: protein: recombinant; tags: N-terminal GST; dsDNA, one strand shown. The procedure, abridged: as §1

In the next experiment the target is CRX (Homo sapiens, UniProt O43186 1-299). The settings on record: protein: recombinant; tags: N-terminal GST; dsDNA, one strand shown. A digest of the protocol:
as §1

The next experiment has as its target ETV1 (Homo sapiens, UniProt P50549 1-477). The settings on record: protein: recombinant; tags: N-terminal GST; dsDNA, one strand shown. A digest of the protocol:
as §1

A further experiment has as its target T6, ERF (Homo sapiens, UniProt P50548 1-548).
T6 sequence: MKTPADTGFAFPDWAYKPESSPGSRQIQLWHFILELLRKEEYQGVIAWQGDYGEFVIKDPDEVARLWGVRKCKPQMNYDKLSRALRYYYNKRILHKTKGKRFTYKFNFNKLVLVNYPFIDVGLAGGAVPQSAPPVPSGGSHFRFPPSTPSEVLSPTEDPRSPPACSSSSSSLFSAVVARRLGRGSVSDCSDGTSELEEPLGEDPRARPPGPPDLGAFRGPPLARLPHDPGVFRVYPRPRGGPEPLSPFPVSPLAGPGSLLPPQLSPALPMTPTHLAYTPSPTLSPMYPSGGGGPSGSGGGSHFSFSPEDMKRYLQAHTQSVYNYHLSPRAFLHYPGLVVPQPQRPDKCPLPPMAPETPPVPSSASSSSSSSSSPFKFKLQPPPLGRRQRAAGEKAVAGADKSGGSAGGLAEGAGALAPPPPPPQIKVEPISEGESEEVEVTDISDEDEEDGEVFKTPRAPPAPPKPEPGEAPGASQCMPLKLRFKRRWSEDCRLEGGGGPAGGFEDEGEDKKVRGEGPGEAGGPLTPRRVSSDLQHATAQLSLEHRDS
The settings on record: protein: recombinant; tags: N-terminal GST; dsDNA, one strand shown. The procedure, abridged:
as §1

In another experiment the target is T7, ETV3L (Homo sapiens, UniProt Q6ZN32 1-361).
T7 sequence: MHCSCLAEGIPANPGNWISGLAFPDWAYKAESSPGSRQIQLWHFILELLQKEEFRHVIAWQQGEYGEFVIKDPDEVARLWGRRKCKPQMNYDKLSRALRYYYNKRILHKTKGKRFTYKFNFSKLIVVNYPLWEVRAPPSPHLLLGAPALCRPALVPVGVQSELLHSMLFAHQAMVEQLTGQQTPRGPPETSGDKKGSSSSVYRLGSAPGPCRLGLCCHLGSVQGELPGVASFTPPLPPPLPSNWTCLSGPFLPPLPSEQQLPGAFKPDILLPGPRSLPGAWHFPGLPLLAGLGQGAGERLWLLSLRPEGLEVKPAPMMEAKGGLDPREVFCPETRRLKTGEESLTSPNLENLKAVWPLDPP
The settings on record: protein: recombinant; tags: N-terminal GST; dsDNA, one strand shown. A digest of the protocol:
as §1

Another experiment concerns the target T8, ETS2 (Homo sapiens, UniProt P15036 1-469).
T8 sequence: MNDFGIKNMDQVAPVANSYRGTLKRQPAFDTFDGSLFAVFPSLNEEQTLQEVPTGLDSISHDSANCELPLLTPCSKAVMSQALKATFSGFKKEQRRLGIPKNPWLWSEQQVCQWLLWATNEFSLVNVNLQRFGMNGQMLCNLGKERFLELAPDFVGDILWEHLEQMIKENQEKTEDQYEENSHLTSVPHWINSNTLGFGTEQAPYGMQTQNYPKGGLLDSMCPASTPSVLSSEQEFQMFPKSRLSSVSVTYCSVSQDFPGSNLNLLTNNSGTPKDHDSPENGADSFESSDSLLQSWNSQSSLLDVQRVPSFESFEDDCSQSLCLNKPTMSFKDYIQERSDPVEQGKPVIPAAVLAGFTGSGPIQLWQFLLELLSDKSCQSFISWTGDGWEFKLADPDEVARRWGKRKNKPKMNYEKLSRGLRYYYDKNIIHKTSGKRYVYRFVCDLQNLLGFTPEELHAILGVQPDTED
The settings on record: protein: recombinant; tags: N-terminal GST; dsDNA, one strand shown. The procedure, abridged: as §1

The next experiment deals with T9, SPDEF (Homo sapiens, UniProt O95238 1-335).
T9 sequence: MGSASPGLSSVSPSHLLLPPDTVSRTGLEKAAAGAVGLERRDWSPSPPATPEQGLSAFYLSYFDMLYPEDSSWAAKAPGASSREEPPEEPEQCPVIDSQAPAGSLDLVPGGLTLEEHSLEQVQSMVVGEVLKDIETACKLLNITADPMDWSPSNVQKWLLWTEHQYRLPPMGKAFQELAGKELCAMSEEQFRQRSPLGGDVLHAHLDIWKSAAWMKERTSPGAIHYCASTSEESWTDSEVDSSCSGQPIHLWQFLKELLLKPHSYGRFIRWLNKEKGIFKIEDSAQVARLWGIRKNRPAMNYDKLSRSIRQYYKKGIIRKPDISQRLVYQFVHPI
The settings on record: protein: recombinant; tags: N-terminal GST; dsDNA, one strand shown. A digest of the protocol:
as §1

For a further experiment, the target named is T10, ETV7 (Homo sapiens, UniProt Q9Y603 1-341).
T10 sequence: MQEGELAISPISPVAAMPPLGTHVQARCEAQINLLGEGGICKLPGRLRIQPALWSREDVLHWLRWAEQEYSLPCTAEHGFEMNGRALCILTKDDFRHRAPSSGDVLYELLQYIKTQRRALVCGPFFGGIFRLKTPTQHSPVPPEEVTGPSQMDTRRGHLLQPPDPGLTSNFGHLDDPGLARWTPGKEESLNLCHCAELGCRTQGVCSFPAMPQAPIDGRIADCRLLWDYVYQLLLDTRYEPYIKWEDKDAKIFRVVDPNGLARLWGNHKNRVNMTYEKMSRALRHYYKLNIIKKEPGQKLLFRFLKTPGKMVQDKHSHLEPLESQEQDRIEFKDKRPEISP
The settings on record: protein: recombinant; tags: N-terminal GST; dsDNA, one strand shown. The procedure, abridged:
as §1

Another experiment has as its target T11, ELF5 (Homo sapiens, UniProt Q9UKW6-2 1-255).
T11 sequence: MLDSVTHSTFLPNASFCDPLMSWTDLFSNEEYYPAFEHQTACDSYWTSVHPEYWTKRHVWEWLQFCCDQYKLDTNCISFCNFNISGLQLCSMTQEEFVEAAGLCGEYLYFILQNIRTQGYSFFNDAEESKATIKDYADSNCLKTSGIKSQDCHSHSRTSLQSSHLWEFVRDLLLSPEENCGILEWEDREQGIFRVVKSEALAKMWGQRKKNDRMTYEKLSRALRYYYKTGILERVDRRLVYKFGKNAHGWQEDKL
The settings on record: protein: recombinant; tags: N-terminal GST; dsDNA, one strand shown. The procedure, abridged: as §1

In a further experiment the target is T12, ETV3 (Homo sapiens, UniProt P41162-2 1-143).
T12 sequence: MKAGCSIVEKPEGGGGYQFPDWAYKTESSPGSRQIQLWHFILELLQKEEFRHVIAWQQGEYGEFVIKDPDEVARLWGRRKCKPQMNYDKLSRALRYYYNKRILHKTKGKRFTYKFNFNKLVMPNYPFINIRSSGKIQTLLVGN
The settings on record: protein: recombinant; tags: N-terminal GST; dsDNA, one strand shown. A digest of the protocol: as §1

The target of the next experiment is ETV6 (Homo sapiens, UniProt P41212 1-452). The settings on record: protein: recombinant; tags: N-terminal GST; dsDNA, one strand shown. The procedure, abridged: as §1

This note sets out measurements from PMC7862700, “An all-to-all approach to the identification of sequence-specific readers for epigenetic DNA modifications on cytosine”.

Sequence of ETV1 (P50549 whole entry): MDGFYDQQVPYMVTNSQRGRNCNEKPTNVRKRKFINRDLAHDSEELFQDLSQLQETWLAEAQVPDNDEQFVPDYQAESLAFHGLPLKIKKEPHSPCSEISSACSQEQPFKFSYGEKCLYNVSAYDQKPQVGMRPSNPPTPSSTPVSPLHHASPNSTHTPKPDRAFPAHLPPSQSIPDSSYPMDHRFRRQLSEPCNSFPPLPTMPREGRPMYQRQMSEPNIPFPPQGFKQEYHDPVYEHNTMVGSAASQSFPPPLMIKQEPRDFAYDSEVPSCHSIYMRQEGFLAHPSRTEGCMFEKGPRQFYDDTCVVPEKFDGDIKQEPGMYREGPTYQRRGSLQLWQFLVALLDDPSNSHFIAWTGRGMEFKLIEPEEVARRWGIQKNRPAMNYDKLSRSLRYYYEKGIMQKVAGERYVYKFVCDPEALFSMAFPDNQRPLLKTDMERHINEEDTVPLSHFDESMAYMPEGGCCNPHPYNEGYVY
Sequence of ETV6 (P41212 whole entry): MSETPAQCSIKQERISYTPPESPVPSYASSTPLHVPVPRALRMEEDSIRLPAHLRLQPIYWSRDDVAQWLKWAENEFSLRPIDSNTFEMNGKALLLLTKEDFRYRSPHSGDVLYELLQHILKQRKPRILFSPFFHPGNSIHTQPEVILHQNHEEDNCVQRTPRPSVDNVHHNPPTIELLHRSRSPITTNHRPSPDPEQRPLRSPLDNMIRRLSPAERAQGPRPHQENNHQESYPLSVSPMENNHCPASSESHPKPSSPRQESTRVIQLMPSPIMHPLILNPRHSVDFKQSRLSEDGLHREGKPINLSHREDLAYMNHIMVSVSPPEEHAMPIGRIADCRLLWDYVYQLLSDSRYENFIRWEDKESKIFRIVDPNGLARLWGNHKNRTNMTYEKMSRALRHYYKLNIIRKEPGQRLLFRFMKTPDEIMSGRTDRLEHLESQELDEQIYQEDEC
Sequence of HSF1 (Q00613 whole entry): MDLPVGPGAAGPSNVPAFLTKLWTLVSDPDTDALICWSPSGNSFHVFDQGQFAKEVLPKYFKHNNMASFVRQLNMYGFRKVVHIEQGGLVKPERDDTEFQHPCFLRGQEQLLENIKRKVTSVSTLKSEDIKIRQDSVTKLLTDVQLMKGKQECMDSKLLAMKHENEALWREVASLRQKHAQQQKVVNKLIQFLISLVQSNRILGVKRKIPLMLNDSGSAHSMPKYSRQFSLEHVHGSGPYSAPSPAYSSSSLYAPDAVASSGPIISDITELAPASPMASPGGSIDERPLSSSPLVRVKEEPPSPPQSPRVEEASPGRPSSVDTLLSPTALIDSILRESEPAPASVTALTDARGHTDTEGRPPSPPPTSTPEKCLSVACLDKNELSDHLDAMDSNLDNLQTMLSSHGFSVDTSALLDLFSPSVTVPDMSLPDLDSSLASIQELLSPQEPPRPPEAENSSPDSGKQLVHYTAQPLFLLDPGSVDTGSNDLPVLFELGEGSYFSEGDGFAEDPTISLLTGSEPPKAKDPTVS
Sequence of ELF4 (Q99607 whole entry): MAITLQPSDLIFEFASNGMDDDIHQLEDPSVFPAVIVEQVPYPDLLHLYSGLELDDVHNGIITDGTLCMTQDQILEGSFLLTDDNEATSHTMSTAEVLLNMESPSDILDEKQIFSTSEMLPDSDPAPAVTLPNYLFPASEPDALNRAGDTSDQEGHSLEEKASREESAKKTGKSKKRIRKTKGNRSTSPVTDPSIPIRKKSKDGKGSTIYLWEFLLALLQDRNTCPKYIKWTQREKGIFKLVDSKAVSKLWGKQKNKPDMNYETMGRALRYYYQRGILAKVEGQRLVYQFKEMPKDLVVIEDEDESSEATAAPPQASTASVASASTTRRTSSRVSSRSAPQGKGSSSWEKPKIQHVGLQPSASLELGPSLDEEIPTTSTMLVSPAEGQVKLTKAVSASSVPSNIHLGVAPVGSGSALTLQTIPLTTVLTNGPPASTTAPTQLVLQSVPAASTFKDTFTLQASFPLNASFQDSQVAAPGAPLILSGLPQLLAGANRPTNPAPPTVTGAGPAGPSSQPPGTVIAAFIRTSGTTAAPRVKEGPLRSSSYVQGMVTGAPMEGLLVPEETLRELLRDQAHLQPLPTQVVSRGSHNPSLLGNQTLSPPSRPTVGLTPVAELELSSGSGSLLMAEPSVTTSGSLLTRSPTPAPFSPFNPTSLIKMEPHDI
Sequence of ETV5 (P41161 whole entry): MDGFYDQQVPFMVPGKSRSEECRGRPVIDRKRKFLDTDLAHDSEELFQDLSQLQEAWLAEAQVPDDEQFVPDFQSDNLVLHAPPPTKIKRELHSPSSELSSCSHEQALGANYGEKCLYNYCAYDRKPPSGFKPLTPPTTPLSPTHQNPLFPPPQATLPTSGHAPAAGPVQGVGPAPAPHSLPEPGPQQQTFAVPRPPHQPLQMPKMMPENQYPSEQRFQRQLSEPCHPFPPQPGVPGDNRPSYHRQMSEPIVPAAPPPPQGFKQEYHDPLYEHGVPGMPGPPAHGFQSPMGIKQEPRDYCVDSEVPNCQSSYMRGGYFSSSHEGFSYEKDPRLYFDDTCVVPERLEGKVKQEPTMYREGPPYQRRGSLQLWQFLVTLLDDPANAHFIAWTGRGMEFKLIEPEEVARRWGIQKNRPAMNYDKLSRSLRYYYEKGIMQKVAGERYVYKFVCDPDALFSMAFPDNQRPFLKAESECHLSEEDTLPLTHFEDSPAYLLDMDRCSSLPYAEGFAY
Sequence of CRX (O43186 whole entry): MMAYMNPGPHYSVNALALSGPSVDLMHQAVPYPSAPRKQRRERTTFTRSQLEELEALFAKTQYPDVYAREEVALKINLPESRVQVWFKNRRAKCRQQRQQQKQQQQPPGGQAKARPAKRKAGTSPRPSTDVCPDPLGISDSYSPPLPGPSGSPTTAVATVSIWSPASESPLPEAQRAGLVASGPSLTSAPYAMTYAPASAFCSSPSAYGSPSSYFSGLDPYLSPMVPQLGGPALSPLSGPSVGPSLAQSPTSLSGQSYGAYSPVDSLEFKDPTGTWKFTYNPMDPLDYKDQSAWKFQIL

Consider TCATAT, for which the binding signal is 1.24 fold enrichment (6-mer frequency, TF over GST control) with FEV; 1.23 fold enrichment (6-mer frequency, TF over GST control) in the experiment with ETV5; 1.15 fold enrichment (6-mer frequency, TF over GST control) in the experiment with HSF1; 1.13 fold enrichment (6-mer frequency, TF over GST control) in the experiment with SPIC; 1.28 fold enrichment (6-mer frequency, TF over GST control) with ELF4; 1.23 fold enrichment (6-mer frequency, TF over GST control) with ELK4. Moreover, the binding signal with ETV2 is 1.29 fold enrichment (6-mer frequency, TF over GST control); with ELF3, 1.23 fold enrichment (6-mer frequency, TF over GST control); with CRX, 1.22 fold enrichment (6-mer frequency, TF over GST control); with ETV1, 1.35 fold enrichment (6-mer frequency, TF over GST control); with ERF, 1.22 fold enrichment (6-mer frequency, TF over GST control); in the experiment with ETV3L, 1.3 fold enrichment (6-mer frequency, TF over GST control). Also, the binding signal in the experiment with ETS2 is 1.27 fold enrichment (6-mer frequency, TF over GST control); in the experiment with SPDEF, 1.23 fold enrichment (6-mer frequency, TF over GST control); in the experiment with ETV7 it was 1.05 fold enrichment (6-mer frequency, TF over GST control); in the experiment with ELF5, 1.19 fold enrichment (6-mer frequency, TF over GST control); with ETV3, 1.26 fold enrichment (6-mer frequency, TF over GST control); in the experiment with ETV6, 1.24 fold enrichment (6-mer frequency, TF over GST control).
